Screen size: about 39,000 compounds; about 500 (1.3%) were called active. This excerpt belongs to a sample that is enriched for actives.
system: S. aureus RN4220; assay: growth inhibition call (relative growth <= 0.2); conditions: 50 µM

Compound | growth inhibition call
NCc1cc2ccccc2s1 | inactive
CCC(=O)OC1C(OC2C(C)C(OC3CC(C)(OC)C(O)C(C)O3)C(C)C(=O)OC(CC)C(C)(O)C(O)C(C)C(=O)C(C)CC2(C)O)OC(C)CC1N(C)C.CCCCCCCCCCCCOS(=O)(=O)O (configuration not stated) | inactive
C[C@H]1CN([C@@H](C)CO)C(=O)CCCn2nncc2CO[C@@H]1CN(C)C(=O)Nc1cccc(C(F)(F)F)c1 | inactive
C[C@@H]1CN([C@@H](C)CO)C(=O)c2cc(NC(=O)NC3CCCCC3)ccc2O[C@@H](C)CCCCO[C@H]1CN(C)S(=O)(=O)c1ccc(F)cc1 | inactive
C[C@H]1CCCCO[C@H](CN(C)C(=O)Nc2ccc(F)cc2)[C@@H](C)CN([C@@H](C)CO)C(=O)c2cc(NC(=O)Nc3cccc4ccccc34)ccc2O1 | inactive
CCNC1CC(N)C(OC2OC(CN)=CCC2N)C(O)C1OC1OCC(C)(O)C(NC)C1O.O=S(=O)(O)O.O=S(=O)(O)O (configuration not stated) | inactive
O=C(C[C@@H]1CC[C@H]2[C@@H](COC[C@@H](O)CN2C(=O)Nc2cc(Cl)cc(Cl)c2)O1)N1CCOCC1 | active
CO[C@H](CN(C)C(=O)Nc1ccc(C(F)(F)F)cc1)[C@@H](C)CN(Cc1ccccc1Cl)[C@H](C)CO | inactive
COc1cccc(C(=O)Nc2ccc3c(c2)C(=O)N(C)[C@@H]2CC[C@H](CC(=O)NCC4CC4)O[C@@H]2CO3)c1 | inactive
Cc1c(-c2c(-c3ccc(F)o3)sc3ncnc(O[C@H](Cc4ccccc4OCc4ccnn4CC(F)(F)F)C(=O)O)c23)ccc(OCCN2CCN(C)CC2)c1Cl | active
C[C@@H]1CN([C@H](C)CO)C(=O)c2cccc(NS(=O)(=O)c3ccccc3)c2O[C@H]1CN(C)C(=O)Nc1cccc2ccccc12 | inactive
O=[N+]([O-])c1cncn1CCN1CCOCC1 | inactive
CN1CCN(c2c(F)cc3c(=O)c(C(=O)O)cn4c3c2SCC4)CC1 | active
Cc1ccc2c(c1)c1nc3ccccc3nc1n2Cc1ccccc1 | inactive
C[C@H]1CN([C@@H](C)CO)C(=O)Cc2cc(NC(=O)CCCCCC(=O)Nc3ccccc3N)ccc2O[C@H]1CN(C)Cc1ccc(C(F)(F)F)cc1 | inactive
CCN(CC)C(=O)c1cccnc1 | inactive
Oc1c(Cl)cc(Cl)c(Cl)c1Cc1c(O)c(Cl)cc(Cl)c1Cl | inactive
C[C@@H]1CN([C@H](C)CO)C(=O)c2cccc(NC(=O)Nc3ccc(C(F)(F)F)cc3)c2O[C@@H]1CN(C)C(=O)Nc1ccc(F)cc1 | active
C[C@@H]1CCCCO[C@@H](CN(C)C(=O)Nc2ccc(C(F)(F)F)cc2)[C@H](C)CN([C@@H](C)CO)C(=O)c2cc(NS(=O)(=O)c3cn(C)cn3)ccc2O1 | active
CC1CN(c2c(F)c(N)c3c(=O)c(C(=O)O)cn(C4CC4)c3c2F)CC(C)N1 (configuration not stated) | inactive
CCC(C)C1OC2(C=CC1C)CC1CC(CC=C(C)C(OC3CC(OC)C(OC4CC(OC)C(NC(C)=O)C(C)O4)C(C)O3)C(C)C=CC=C3COC4C(O)C(C)=CC(C(=O)O1)C34O)O2 (configuration not stated) | inactive
CC(C)NC(=O)N(C)C[C@@H]1OCCCC[C@@H](C)Oc2ccc(NS(=O)(=O)c3cn(C)cn3)cc2C(=O)N([C@H](C)CO)C[C@H]1C | inactive
O=C(C[C@H]1CC[C@@H]2[C@H](COC[C@H](O)CN2S(=O)(=O)c2ccc(Cl)cc2)O1)NCC1CCCCC1 | active
C[C@H](CO)N1C[C@H](C)[C@@H](CN(C)C(=O)Nc2cccc3ccccc23)Oc2ccc(NC(=O)Cn3cnnn3)cc2CC1=O | inactive

Compound | growth inhibition call
Cc1ccc(S(=O)(=O)N(C)C[C@H]2Oc3ccc(NS(=O)(=O)c4ccccc4)cc3C(=O)N([C@@H](C)CO)C[C@@H]2C)cc1 | inactive
CON=C(C(=O)NC1C(=O)N2C(C(=O)[O-])=C(CSc3nc(=O)c([O-])nn3C)CSC12)c1csc(N)n1.O.O.O.[Na+].[Na+] (configuration not stated) | inactive
CON=C(C(=O)NC1C(=O)N2C(C(=O)OCOC(=O)C(C)(C)C)=C(C=Cc3scnc3C)CSC12)c1csc(N)n1 (configuration not stated) | active
C[C@H]1CN([C@@H](C)CO)C(=O)Cc2cc(NS(C)(=O)=O)ccc2O[C@@H]1CN(C)C(=O)Nc1ccc(C(F)(F)F)cc1 | inactive
Cc1ccc(S(=O)(=O)N(C)C[C@H]2OCCCC[C@H](C)Oc3ccc(NS(=O)(=O)c4ccc(Cl)cc4)cc3C(=O)N([C@H](C)CO)C[C@@H]2C)cc1 | inactive
C[C@H](CO)N1C[C@H](C)[C@H](CN(C)Cc2ccc(-c3ccccc3)cc2)Oc2c(NC(=O)NC3CCCCC3)cccc2C1=O | inactive
C[C@@H]1CCCCO[C@H](CN(C)CC2CC2)[C@H](C)CN([C@H](C)CO)C(=O)c2cc(NC(=O)Nc3ccc(C(F)(F)F)cc3)ccc2O1 | active
COC12C(COC(N)=O)C3=C(C(=O)C(C)=C(N)C3=O)N1CC1NC12 (configuration not stated) | active
CC1=C(C(=O)O)N2C(=O)C(NC(=O)C(N)c3ccc(O)cc3)C2SC1 (configuration not stated) | inactive
O=C(C[C@H]1C[C@@H]2c3cc(NS(=O)(=O)c4ccc(F)cc4)ccc3O[C@@H]2[C@@H](CO)O1)NC1CCCCC1 | inactive
COc1ccc(CN(C)C[C@@H]2Oc3c(NC(=O)c4ccc(-c5nccs5)cc4)cccc3C(=O)N([C@@H](C)CO)C[C@H]2C)cc1 | inactive
COCC(=O)Nc1ccc2c(c1)[C@H]1C[C@H](CC(=O)N3CCOCC3)O[C@H](CO)[C@H]1O2 | inactive
c1ccc2c(c1)ccc1cc3c(ccc4ccccc43)cc12 | inactive
O=C(O)[C@H](O)c1ccccc1 | inactive
C[C@H](CO)N1C[C@H](C)[C@H](CN(C)Cc2ccc3c(c2)OCO3)Oc2c(NC(=O)C3CC3)cccc2C1=O | inactive
CC(C)NC(=O)N(C)C[C@@H]1Oc2c(NS(=O)(=O)c3ccccc3)cccc2C(=O)N([C@@H](C)CO)C[C@H]1C | inactive
C/C=C/c1ccc2c(c1)O[C@H](CN(C)Cc1ccc(C(=O)O)cc1)[C@@H](C)CN([C@H](C)CO)S2(=O)=O | inactive
Cc1cc(C)n([C@@H](CC(=O)O)C(=O)O)n1 | inactive
Cn1c(-c2ccccc2)c[nH]c1=S | inactive
CC(C)(O)CC(=O)NCCn1ccc2ncnc(Nc3ccc(Oc4cccc(C(F)(F)F)c4)c(Cl)c3)c21 | active
CO[C@@H]1[C@@H](O[C@@H]2O[C@H](C)[C@@H](O[C@H]3C[C@@](C)(O)[C@@H](OC(=O)CC(C)C)[C@H](C)O3)[C@H](N(C)C)[C@H]2O)[C@@H](CC=O)C[C@@H](C)[C@@H](O)/C=C\C=C/C[C@@H](C)OC(=O)C[C@H]1OC(C)=O | active
COc1cc(C2c3cc4c(cc3C(OC3OC5COC(C)OC5C(O)C3O)C3COC(=O)C23)OCO4)cc(OC)c1O (configuration not stated) | inactive
COc1cccc(NC(=O)N[C@@H]2C=C[C@H](CC(=O)N3CCOCC3)O[C@H]2CO)c1 | inactive

From the antibiotic and cytotoxicity screens of Wong et al. (2023)
